Data: PubChem BioAssay (NCI)
Compounds without any hit were thinned out: in the full panel of roughly 83,000, 20% have a hit.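 Activity criterion: percent growth below 10, measured after cells in 96-well plates were exposed to a single compound concentration for 48 hours.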 Activity calls are given as the source filed them.

What was measured:
Experiment in all cases: NCI-60 one-dose screen, 48 h (100 = growth as untreated, 0 = no growth, -100 = all killed)
Details in all cases: 10 µM unless noted
SK-MEL-2 melanoma = system: SK-MEL-2 melanoma
EKVX NSCLC = system: EKVX NSCLC
SN12C renal = system: SN12C renal
UO-31 renal = system: UO-31 renal
TK-10 renal = system: TK-10 renal
ACHN renal = system: ACHN renal
CAKI-1 renal = system: CAKI-1 renal
A498 renal = system: A498 renal
CCRF-CEM leukemia = system: CCRF-CEM leukemia
MOLT-4 leukemia = system: MOLT-4 leukemia
SR leukemia = system: SR leukemia
RPMI-8226 leukemia = system: RPMI-8226 leukemia
OVCAR-8 ovarian = system: OVCAR-8 ovarian
OVCAR-5 ovarian = system: OVCAR-5 ovarian
OVCAR-4 ovarian = system: OVCAR-4 ovarian
SK-OV-3 ovarian = system: SK-OV-3 ovarian
IGROV1 ovarian = system: IGROV1 ovarian
OVCAR-3 ovarian = system: OVCAR-3 ovarian
HS 578T breast = system: HS 578T breast
NCI/ADR-RES ovarian = system: NCI/ADR-RES ovarian

Measured: growth

COc1ccc(-c2nn(-c3ccc(Cl)cc3)cc2-c2nc3ccccc3[nH]2)cc1
inactive: SK-MEL-2 melanoma 101% | EKVX NSCLC 85.2% | SN12C renal 85.7% | UO-31 renal 44.4% | TK-10 renal 91.2% | ACHN renal 89.5% | CAKI-1 renal 92% | A498 renal 100% | CCRF-CEM leukemia 99.9% | MOLT-4 leukemia 81.8% | SR leukemia 80.3% | RPMI-8226 leukemia 93.9% | OVCAR-8 ovarian 105% | OVCAR-5 ovarian 110% | OVCAR-4 ovarian 88% | SK-OV-3 ovarian 101% | IGROV1 ovarian 71.4% | OVCAR-3 ovarian 94% | HS 578T breast 93% | NCI/ADR-RES ovarian 102%

C#CC(F)(F)[C@]1(O)CC[C@H]2[C@@H]3CCC4=CC(=O)CCC4=C3[C@@H](c3ccc(C4CC4)cc3)C[C@@]21C
inactive: SK-MEL-2 melanoma 59.5% | SN12C renal 60.3% | TK-10 renal 99.8% | ACHN renal 40.4% | OVCAR-8 ovarian 24.8% | OVCAR-4 ovarian 10.9% | HS 578T breast 33.4% | NCI/ADR-RES ovarian 11%
active: EKVX NSCLC -67.4% | UO-31 renal -84.8% | CAKI-1 renal -73.3% | A498 renal -5.83% | CCRF-CEM leukemia -63% | MOLT-4 leukemia -6.54% | SR leukemia -38.7% | RPMI-8226 leukemia -42.5% | OVCAR-5 ovarian 9.97% | SK-OV-3 ovarian -79.4% | IGROV1 ovarian -48.5% | OVCAR-3 ovarian -73.4%

Cc1ccc2c(C(C[N+](=O)[O-])c3ccccc3F)c(-c3ccccc3)[nH]c2c1 (stereo not given)
inactive: SK-MEL-2 melanoma 15.4% | EKVX NSCLC 56.3% | SN12C renal 54.5% | UO-31 renal 47.5% | TK-10 renal 70.6% | ACHN renal 48.5% | CAKI-1 renal 32.9% | A498 renal 32.5% | CCRF-CEM leukemia 28.6% | MOLT-4 leukemia 25.9% | SR leukemia 25.8% | RPMI-8226 leukemia 51.5% | OVCAR-8 ovarian 56.5% | OVCAR-5 ovarian 74.4% | OVCAR-4 ovarian 65.7% | SK-OV-3 ovarian 31.5% | IGROV1 ovarian 32% | OVCAR-3 ovarian 13.2% | HS 578T breast 33.8% | NCI/ADR-RES ovarian 23.9%

CSc1nc2c(c(=O)[nH]1)C1(C(=O)Nc3ccccc31)c1c(nc(SC)[nH]c1=O)N2
inactive: SK-MEL-2 melanoma 105% | EKVX NSCLC 108% | SN12C renal 102% | UO-31 renal 87.1% | TK-10 renal 110% | ACHN renal 103% | CAKI-1 renal 103% | A498 renal 116% | CCRF-CEM leukemia 109% | MOLT-4 leukemia 108% | SR leukemia 98.8% | RPMI-8226 leukemia 108% | OVCAR-8 ovarian 110% | OVCAR-5 ovarian 93.9% | OVCAR-4 ovarian 109% | SK-OV-3 ovarian 114% | IGROV1 ovarian 102% | OVCAR-3 ovarian 105% | HS 578T breast 106% | NCI/ADR-RES ovarian 108%

CC(=O)Nc1ccc(S(=O)(=O)Nc2cccc(-c3nc(-c4ccc(NC(=O)c5cccnc5)cc4Cl)no3)c2)cc1
inactive: SK-MEL-2 melanoma 35.9% | EKVX NSCLC 54.3% | SN12C renal 41.3% | UO-31 renal 82.9% | TK-10 renal 69.9% | ACHN renal 81.2% | CAKI-1 renal 90.6% | A498 renal 36.9% | CCRF-CEM leukemia 23.3% | MOLT-4 leukemia 25.8% | SR leukemia 19% | RPMI-8226 leukemia 43.8% | OVCAR-8 ovarian 38.8% | OVCAR-5 ovarian 84.7% | OVCAR-4 ovarian 53% | SK-OV-3 ovarian 20.9% | IGROV1 ovarian 54.7% | OVCAR-3 ovarian 20.7% | HS 578T breast 24.5% | NCI/ADR-RES ovarian 94.7%

CC1SC(c2ccc(N(C)C)cc2)N(NC(=O)C(O)(c2ccccc2)c2ccccc2)C1=O (stereo not given)
inactive: SK-MEL-2 melanoma 104% | EKVX NSCLC 93.5% | SN12C renal 110% | UO-31 renal 47.7% | TK-10 renal 89.4% | ACHN renal 94% | CAKI-1 renal 91.2% | A498 renal 101% | CCRF-CEM leukemia 65.1% | MOLT-4 leukemia 72% | SR leukemia 90% | RPMI-8226 leukemia 60.1% | OVCAR-8 ovarian 77.4% | OVCAR-5 ovarian 104% | OVCAR-4 ovarian 95.7% | SK-OV-3 ovarian 97.6% | IGROV1 ovarian 80.5% | OVCAR-3 ovarian 95% | HS 578T breast 103% | NCI/ADR-RES ovarian 95%

Cc1ccccc1COc1ccc(-c2ccnn2-c2ccc(Cl)cc2)cc1
inactive: SK-MEL-2 melanoma 39.2% | EKVX NSCLC 77% | SN12C renal 67.6% | UO-31 renal 74.4% | TK-10 renal 83.8% | ACHN renal 77.6% | CAKI-1 renal 59.7% | A498 renal 57.5% | CCRF-CEM leukemia 42.4% | MOLT-4 leukemia 26.3% | SR leukemia 33.8% | RPMI-8226 leukemia 77.6% | OVCAR-8 ovarian 75.3% | OVCAR-5 ovarian 91.7% | OVCAR-4 ovarian 85.7% | SK-OV-3 ovarian 63.7% | IGROV1 ovarian 57.5% | OVCAR-3 ovarian 26.6% | HS 578T breast 60.9% | NCI/ADR-RES ovarian 38%

COc1ccc(-n2nc(C)c3c(Oc4ccc(NC(=O)Nc5c(Cl)cccc5Cl)cc4)ncnc32)cc1
inactive: SK-MEL-2 melanoma 106% | EKVX NSCLC 95.8% | SN12C renal 101% | UO-31 renal 86.5% | TK-10 renal 110% | ACHN renal 106% | CAKI-1 renal 95.3% | A498 renal 99.1% | CCRF-CEM leukemia 95.5% | MOLT-4 leukemia 106% | SR leukemia 111% | RPMI-8226 leukemia 102% | OVCAR-8 ovarian 97.4% | OVCAR-5 ovarian 112% | OVCAR-4 ovarian 99.9% | SK-OV-3 ovarian 89% | IGROV1 ovarian 101% | OVCAR-3 ovarian 112% | HS 578T breast 92% | NCI/ADR-RES ovarian 102%

O=C1c2ccccc2C(=O)c2c1ccc1[nH]c(-c3cccs3)nc21
inactive: SK-MEL-2 melanoma 107% | EKVX NSCLC 71.7% | SN12C renal 73.4% | UO-31 renal 58.6% | TK-10 renal 87.3% | ACHN renal 66.5% | CAKI-1 renal 82% | A498 renal 96.5% | CCRF-CEM leukemia 88.4% | MOLT-4 leukemia 70.1% | SR leukemia 37.4% | RPMI-8226 leukemia 63.7% | OVCAR-8 ovarian 81.5% | OVCAR-5 ovarian 88.5% | OVCAR-4 ovarian 102% | SK-OV-3 ovarian 107% | IGROV1 ovarian 89.7% | OVCAR-3 ovarian 82.8% | HS 578T breast 99.2% | NCI/ADR-RES ovarian 78.7%

Cc1ccc2c(C(C[N+](=O)[O-])c3ccccc3)c(-c3ccccc3)[nH]c2c1 (stereo not given)
active: SK-MEL-2 melanoma 1.05% [9.5 µM] | A498 renal -1.59% [9.5 µM] | OVCAR-3 ovarian 3.85% [9.5 µM] | HS 578T breast 1.97% [9.5 µM]
inactive: EKVX NSCLC 42.3% [9.5 µM] | SN12C renal 42.2% [9.5 µM] | UO-31 renal 35% [9.5 µM] | TK-10 renal 43.7% [9.5 µM] | ACHN renal 36.7% [9.5 µM] | CAKI-1 renal 21.5% [9.5 µM] | CCRF-CEM leukemia 19.5% [9.5 µM] | MOLT-4 leukemia 21.2% [9.5 µM] | SR leukemia 25.4% [9.5 µM] | RPMI-8226 leukemia 24.4% [9.5 µM] | OVCAR-8 ovarian 29.6% [9.5 µM] | OVCAR-5 ovarian 52.2% [9.5 µM] | OVCAR-4 ovarian 59.8% [9.5 µM] | SK-OV-3 ovarian 19.3% [9.5 µM] | IGROV1 ovarian 27.4% [9.5 µM] | NCI/ADR-RES ovarian 10.9% [9.5 µM]

Cc1ccc(C2=NN3C(C2)c2cc(Br)ccc2OC32CCN(Cc3ccccc3)CC2)o1 (stereo not given)
inactive: SK-MEL-2 melanoma 100% | EKVX NSCLC 86.3% | SN12C renal 91.5% | UO-31 renal 58.6% | TK-10 renal 116% | ACHN renal 98.7% | CAKI-1 renal 71.6% | A498 renal 105% | CCRF-CEM leukemia 80.3% | MOLT-4 leukemia 79.6% | SR leukemia 90.2% | RPMI-8226 leukemia 80.8% | OVCAR-8 ovarian 98.8% | OVCAR-5 ovarian 109% | OVCAR-4 ovarian 94.3% | SK-OV-3 ovarian 93.7% | IGROV1 ovarian 82.1% | OVCAR-3 ovarian 96.6% | HS 578T breast 92% | NCI/ADR-RES ovarian 94%

COC[C@H](C)n1c(C2CCOCC2)nc2cnc3cc(-c4c(C)noc4C)c(OC)cc3c21
inactive: SK-MEL-2 melanoma 76.6% | EKVX NSCLC 59.7% | SN12C renal 76.1% | UO-31 renal 19.5% | TK-10 renal 29.4% | ACHN renal 43.7% | CAKI-1 renal 16.2% | CCRF-CEM leukemia 61.4% | MOLT-4 leukemia 42.2% | SR leukemia 33.5% | RPMI-8226 leukemia 24% | OVCAR-8 ovarian 49.6% | OVCAR-5 ovarian 79.9% | OVCAR-4 ovarian 54.7% | IGROV1 ovarian 66.5% | OVCAR-3 ovarian 49.8% | HS 578T breast 12.6% | NCI/ADR-RES ovarian 54.2%
active: A498 renal 5.12% | SK-OV-3 ovarian 7.03%

COc1ccc(-c2nc3cc(C(=O)Nc4cc(OC)c(OC)c(OC)c4)ccc3n2C2CCCCC2)cc1
inactive: SK-MEL-2 melanoma 95.6% | EKVX NSCLC 91.8% | SN12C renal 91.7% | UO-31 renal 78.7% | TK-10 renal 111% | ACHN renal 93.2% | CAKI-1 renal 97.4% | A498 renal 113% | CCRF-CEM leukemia 94.3% | MOLT-4 leukemia 83.1% | SR leukemia 57.5% | RPMI-8226 leukemia 91.7% | OVCAR-8 ovarian 96.6% | OVCAR-5 ovarian 98.1% | OVCAR-4 ovarian 109% | SK-OV-3 ovarian 104% | IGROV1 ovarian 96.5% | OVCAR-3 ovarian 101% | HS 578T breast 81.9% | NCI/ADR-RES ovarian 98.3%

CCn1c(O)c(/C=N/NC(=O)C(C)c2ccc(CC(C)C)cc2)sc1=S (stereo not given)
inactive: SK-MEL-2 melanoma 40.3% | EKVX NSCLC 41.1% | SN12C renal 38% | UO-31 renal 23.6% | TK-10 renal 56.5% | ACHN renal 34.6% | CAKI-1 renal 35.1% | A498 renal 17.2% | CCRF-CEM leukemia 12.9% | MOLT-4 leukemia 18.4% | SR leukemia 26.3% | OVCAR-8 ovarian 22.6% | OVCAR-5 ovarian 52% | OVCAR-4 ovarian 56.7% | SK-OV-3 ovarian 45.3% | IGROV1 ovarian 24.1% | HS 578T breast 17.8%
active: RPMI-8226 leukemia 1.77% | OVCAR-3 ovarian 1.8% | NCI/ADR-RES ovarian 5.41%

Nc1ccc(S(=O)(=O)O)c2ccc(N=Nc3ccc(N=Nc4ccc(S(=O)(=O)O)cc4)c4ccccc34)c(O)c12
inactive: SK-MEL-2 melanoma 110% | EKVX NSCLC 124% | SN12C renal 98.1% | UO-31 renal 55.8% | TK-10 renal 98.7% | ACHN renal 101% | CAKI-1 renal 95.3% | A498 renal 98.8% | CCRF-CEM leukemia 106% | MOLT-4 leukemia 80.2% | SR leukemia 99.8% | RPMI-8226 leukemia 104% | OVCAR-8 ovarian 103% | OVCAR-5 ovarian 108% | OVCAR-4 ovarian 115% | SK-OV-3 ovarian 96% | IGROV1 ovarian 86.5% | OVCAR-3 ovarian 108% | HS 578T breast 100% | NCI/ADR-RES ovarian 112%
